“And” between values parts separate entries of the source, which are not always exact repeats. Identical values can stand only once. The campaign covered roughly 2,200 compounds. About 1,200 (55%) were called active. Cut-off not given; nearly all actives show IC50 up to about 92 µM. The set was probably picked from earlier hits. This is one part of the list.
Assay: counter assay for TAg ATPase ADP read-out – biochemical, ADP-Hunter, fluorescence, counter-screen (AID 2501);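 further: purified T antigen ATPase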
Conditions: series mostly up to 100 µM

Which IC50 does the source give for `Cc1cc2c(n1-c1ccc(C(=O)O)cc1)CCCCC2` here?
The IC50 was “inactive”.

For `N#CC(C#N)=C1C=CC=CN1/C(=C\c1ccco1)C(=O)c1ccc(Br)cc1`, which IC50 is on record?
Its IC50 is “inactive”.

With `COc1cc(/C=N\NC(=O)c2ccc(Cn3nc([N+](=O)[O-])c(Cl)c3C)o2)ccc1O` as the molecule, how does the IC50 read?
Its IC50 is 6.71 µM (active).

With `COc1ccc(CNc2ccc(N3CCOCC3)cc2)cc1` as the molecule, how does the IC50 read?
Its IC50 is 10.5 µM (active).

Which IC50 does the source give for `CC(NC(=O)Nc1ccc(O)cc1)(C(F)(F)F)C(F)(F)F` here?
Its IC50 is 6.77 µM (active).

Which IC50 does the source give for `ClCC1=Nc2cccc3cccc(c23)N1` here?
Its IC50 is 4.21 µM (active).

With `CN(Cc1ccno1)Cc1cn(C)nc1-c1ccc(Oc2ccccc2)cc1` as the molecule, how does the IC50 read?
The IC50 was “inactive”.

With `O=C1CCC(CCC(=O)N2CCCC(C(=O)c3cccc(C(F)(F)F)c3)C2)=NN1` (configuration not stated) as the molecule, how does the IC50 read?
Its IC50 is “inactive”.

With `COc1ccc(-c2cc(-c3ccco3)[nH]c(=O)c2C#N)cc1OC` as the molecule, how does the IC50 read?
The IC50 was “inactive”.

With `COc1ccc(/C=N\NC(=O)c2ccc(=O)[nH]n2)cc1O` as the molecule, how does the IC50 read?
Its IC50 is 3.12 µM (active).

For `C#CCOCCOCCOCCNc1nc(N2CCN(C(=O)CCCCCCCCCCNC(=O)[C@H]([C@@H](C)CC)n3cc(CCCCN=C(N)N)nn3)CC2)nc(N2CCN(C(=O)CCCCCCCCCCNC(=O)[C@H](CCCCN)n3cc(C[C@@H](C)CC)nn3)CC2)n1`, which IC50 is on record?
Its IC50 is “inactive”.

For `COc1cc(/C=C2/C(=O)NN(c3ccc(Cl)c(Cl)c3)C2=O)cc([N+](=O)[O-])c1O`, which IC50 is on record?
Its IC50 is 14.6 µM (active).

Which IC50 does the source give for `O=c1[nH]c(/C=C\c2ccc(O)c(O)c2)nc(O)c1[N+](=O)[O-]` here?
Its IC50 is 5.5 µM (active).

With `O=C(c1ccco1)N1CCN(C(=O)N2CCCC2)CC1` as the molecule, how does the IC50 read?
The IC50 was “inactive”.

Which IC50 does the source give for `Cn1cccc1Cc1nnc(SCC(=O)NCC2CCCO2)n1C` (configuration not stated) here?
Its IC50 is “inactive”.

For `Cc1[nH]n(-c2ccccc2)c(=S)c1C=Nc1ccc([N+](=O)[O-])cc1`, which IC50 is on record?
The IC50 was 48 µM (active).

With `CCCCC1(C)OC(=O)C(=Cc2ccc(-c3ccc(Cl)c(C(=O)O)c3)o2)C(=O)O1` (configuration not stated) as the molecule, how does the IC50 read?
The IC50 was “inactive”.

For `COc1ccc(NC(=O)CN(C)C(=O)CCc2nc3cc(S(=O)(=O)N4CCOCC4)ccc3n2C)cc1`, which IC50 is on record?
The IC50 was “inactive”.

Which IC50 does the source give for `Nn1c(SCC(=O)NC(=O)Nc2ccc3c(c2)OCCO3)nnc1C1CC1` here?
Its IC50 is “inactive”.

With `O=c1c2cc(N3CCOCC3)ccc2[nH]c(=S)n1Cc1ccco1` as the molecule, how does the IC50 read?
Its IC50 is “inactive”.

Which IC50 does the source give for `CN(C)c1ccc(NC(=O)CN2CCN(c3ccc(F)cc3)CC2)cc1` here?
Its IC50 is 2.66 µM (active).

For `O=C(O)CCNc1ccc(NCCC(=O)O)c2c1C(=O)c1ccccc1C2=O`, which IC50 is on record?
The IC50 was 7.52 µM (active).

Which IC50 does the source give for `COc1ccc(NC2CCCN(Cc3cccc4cnccc34)C2)cc1OC` (configuration not stated) here?
The IC50 was 8.39 µM (active).

For `C[C@@H](NC(=O)/C(C#N)=C/c1ccc(O)c(O)c1)c1ccccc1`, which IC50 is on record?
The IC50 was 4.73 µM (active).

For `Cc1nc2ccc(N=NN(C)C)cc2[nH]1`, which IC50 is on record?
Its IC50 is “inactive”.

For `CCCn1cnc2cc(NCc3cccc(OC)c3O)ccc21`, which IC50 is on record?
Its IC50 is 4.87 µM (active).

With `Cc1ccccc1-n1sc2cc(F)ccc2c1=O` as the molecule, how does the IC50 read?
The IC50 was 49.1 µM (active).

For `CC(=O)NCCC1CCCCN1Cc1nc(Cc2cccc(C(F)(F)F)c2)no1` (configuration not stated), which IC50 is on record?
The IC50 was “inactive”.

For `S=c1nc[nH]c2nc[nH]c12`, which IC50 is on record?
Its IC50 is “inactive”.

For `CCCCn1nnnc1SCC(=O)Nc1ccc(N(C)C)cc1`, which IC50 is on record?
The IC50 was 3.37 µM (active).

Which IC50 does the source give for `COc1ccc([C@@H]2[C@@H]3C(=O)N(C(C)(C)C)C(=O)[C@@H]3[C@]3(C)C(=O)N(c4ccc(C)cc4)C(=O)N23)cc1` here?
The IC50 was “inactive”.

Which IC50 does the source give for `COc1ccc(NS(=O)(=O)c2ccc3c(c2)[C@H]2C=CC[C@H]2[C@@H](c2ccc(C(=O)O)cc2)N3)cc1` here?
Its IC50 is “inactive”.

With `CNC[C@@H](C)NC[C@@H](Cc1ccccc1)NCCc1ccccc1` as the molecule, how does the IC50 read?
Its IC50 is “inactive”.

With `Cc1ccc(OC(=S)Nc2ccc(O)cc2)cc1` as the molecule, how does the IC50 read?
Its IC50 is 7.84 µM (active).

Which IC50 does the source give for `C=CCn1c(=S)[nH]c2scc(-c3ccco3)c2c1=O` here?
Its IC50 is 26.9 µM (active).

Which IC50 does the source give for `CC1(OC(=O)C2CCCC2)C(=O)C=C2C=C(c3ccsc3)N(Cc3ccco3)C=C2C1=O` (configuration not stated) here?
The IC50 was “inactive”.

Which IC50 does the source give for `CCCC[n+]1c2ccccc2cc2ccccc21` here?
Its IC50 is “inactive”.

For `CCOCCCn1c(SCC(=O)Nc2cc(OC)ccc2OC)nc2ccccc2c1=O`, which IC50 is on record?
The IC50 was “inactive”.

Which IC50 does the source give for `COc1cc(/C=C2/C(=O)NN(c3cccc(C)c3)C2=O)ccc1OC(=O)c1ccco1` here?
Its IC50 is 27.4 µM (active).

Which IC50 does the source give for `O=C(O)c1cc(S(=O)(=O)Nc2ccc3oc(=O)sc3c2)ccc1O` here?
Its IC50 is “inactive”.

Which IC50 does the source give for `COc1cccc(C2C(C(C)=O)=C(O)C(=O)N2CCNCCO)c1` (configuration not stated) here?
Its IC50 is “inactive”.

For `Oc1ccc(/C=N/n2c(COc3ccccc3)n[nH]c2=S)cc1O`, which IC50 is on record?
The IC50 was 9.32 µM (active).

With `S=c1[nH]nc(-c2cc(-c3ccco3)[nH]n2)n1-c1ccccc1Cl` as the molecule, how does the IC50 read?
The IC50 was 6.42 µM (active).

Which IC50 does the source give for `CCC(C)[C@H](N)c1nnc(SCC(=O)Nc2cccc(Cl)c2)o1` (some centres not stated) here?
Its IC50 is “inactive”.

Which IC50 does the source give for `O=C(/C=C/c1ccc(O)c(O)c1)O[C@@H]1C[C@](O)(C(=O)O)C[C@@H](O)[C@H]1O` here?
Its IC50 is 4.26 µM (active) and 8.41 µM (active).

Which IC50 does the source give for `Cc1c(NC(=O)c2cnn3c2NC(c2ccccc2)CC3C(F)(F)F)c(=O)n(-c2ccccc2)n1C` (configuration not stated) here?
Its IC50 is “inactive”.

For `COc1ccc(/C=N/NC(=O)CCc2n[nH]c(=O)[nH]c2=O)cc1O`, which IC50 is on record?
Its IC50 is 7.94 µM (active).

With `COc1cc(OC)cc(C(=O)NCC(=O)N2CCN(c3ccc(O)cc3)CC2)c1` as the molecule, how does the IC50 read?
The IC50 was 8.71 µM (active).

Which IC50 does the source give for `O=C(NCc1ccccc1)c1onc(CSc2ccc(F)cc2)c1C(=O)NCCCN1CCOCC1` here?
The IC50 was “inactive”.

For `CCOC(=O)C1(C)C=C(Nc2ccc(O)cc2)C(=O)N1c1ccc(O)cc1` (configuration not stated), which IC50 is on record?
The IC50 was 2.33 µM (active).

With `CCN(CC)CCCCN1c2ccccc2Sc2ccccc21` as the molecule, how does the IC50 read?
Its IC50 is 6.81 µM (active).

With `COc1cc(/C=N/Nc2nncn2/N=C/c2ccc(O)c(OC)c2)ccc1O` as the molecule, how does the IC50 read?
The IC50 was 4.48 µM (active).

For `CCn1c(SCC(=O)c2ccc(O)c(O)c2)nnc1-c1ccc(C)cc1`, which IC50 is on record?
The IC50 was 6.52 µM (active).

For `N#C/C(=C\c1ccc(O)c(O)c1)C(=O)NCCCc1ccccc1`, which IC50 is on record?
The IC50 was 8.38 µM (active).

For `COC(=O)CCC(=O)OC1(C)C(=O)C2=COC(c3ccc(OC)cc3)=CC2=C(Br)C1=O` (configuration not stated), which IC50 is on record?
The IC50 was “inactive”.

For `O=C(CCC(=O)N1CCN(c2ccccc2F)CC1)N1CCN(c2ccccc2)CC1`, which IC50 is on record?
The IC50 was “inactive”.

Which IC50 does the source give for `O=C(O)/C=C/C(=O)c1ccc2c(c1)CCc1ccccc1-2` here?
The IC50 was “inactive”.

For `O=C1CC(N2CCN(c3ccc(O)cc3)CC2)C(=O)N1Cc1cccs1` (configuration not stated), which IC50 is on record?
The IC50 was 4.71 µM (active).

With `CCOC(=O)c1ccc(NC(=O)CC2NCCNC2=O)cc1` (configuration not stated) as the molecule, how does the IC50 read?
Its IC50 is “inactive”.

For `CCCCNC(=O)c1onc(CCl)c1C(=O)OC`, which IC50 is on record?
Its IC50 is “inactive”.

With `Cc1ccc(C(=O)C2CCN(CC(=O)Nc3ccc(N(C)C)cc3)CC2)cc1` as the molecule, how does the IC50 read?
Its IC50 is 6.37 µM (active).

With `CCOC(=O)c1c(C)[nH]c(C)c1C(=O)CSc1nc2ccccc2[nH]1` as the molecule, how does the IC50 read?
Its IC50 is “inactive”.

Which IC50 does the source give for `CCCCCCC1CCC(C(=O)N2CCOCC2)CC1` (configuration not stated) here?
Its IC50 is “inactive”.

With `Oc1ccc(N=Cc2cc(Br)c(N3CCOCC3)o2)cc1` as the molecule, how does the IC50 read?
The IC50 was 8.18 µM (active).

For `C=CCSC1=NC(=O)/C(=C/c2cccs2)S1`, which IC50 is on record?
The IC50 was “inactive”.

With `CN(C)c1ccc(NS(=O)(=O)c2cccc(Cl)c2)cc1` as the molecule, how does the IC50 read?
The IC50 was 13 µM (active).

Which IC50 does the source give for `CCCCC/C=C\C/C=C\C/C=C\C/C=C\CCCC(=O)O` here?
Its IC50 is “inactive”.

Reference: PubChem BioAssay AID2501 (Southern Research Specialized Biocontainment Screening …, 2010)
